Screening results deposited in PubChem by several laboratories.
Bim-Mcl-1 – human Bim-Mcl-1 interaction inhibition; actives 0.1% (n = 190,000); Bead-based flow cytometry, Bim peptide-Mcl-1 binding; inhibition, % at 10 µM; Q07820; in the data active = inhibition above about 40%
14-3-3 Bad inh – disrupts binding of bovine 14-3-3 zeta to phospho-Bad peptide | P63103 | actives 0.71% (n = 220,000) | inhibition, % at 21.7 µM | TR-FRET 14-3-3zeta/Dy647-pBad peptide displacement, 1 h;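 active = inhibition above about 70%, limit read from the data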
eIF4E 4G PPI – blocks eIF4E binding to eIF4G; P63073+Q04637; inhibition, % at 21.7 µM; TR-FRET eIF4E-eIF4GI(517-606) binding, 2 h; actives 0.37% (n = 220,000); AID 782;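 active = inhibition above about 30%, limit read from the data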
Mcl1 Bid PPI – disrupts binding of human Mcl-1 to Bid peptide; AID 1021; TR-FRET Mcl-1/Bid-Dy647 peptide binding, 1536-well; actives 0.97% (n = 220,000); inhibition, % at 21.7 µM;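 active = compounds that cut the binding signal by more than half at the single screening dose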;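 note: His-tagged Mcl-1 with europium anti-His antibody binding Bid BH3 peptide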
Hck Nef HTS – human Hck-Nef kinase inhibition | P08631 | Recombinant Hck-YEEI plus Nef, Z-Lyte FRET kinase assay | inhibition, % at 20 µM | actives 0.68% (n = 220,000);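 active = Hck-Nef kinase inhibition above about 50%, limit read from the data; inactive = inhibition below that limit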
Target sequence (P08631 whole entry, looked up): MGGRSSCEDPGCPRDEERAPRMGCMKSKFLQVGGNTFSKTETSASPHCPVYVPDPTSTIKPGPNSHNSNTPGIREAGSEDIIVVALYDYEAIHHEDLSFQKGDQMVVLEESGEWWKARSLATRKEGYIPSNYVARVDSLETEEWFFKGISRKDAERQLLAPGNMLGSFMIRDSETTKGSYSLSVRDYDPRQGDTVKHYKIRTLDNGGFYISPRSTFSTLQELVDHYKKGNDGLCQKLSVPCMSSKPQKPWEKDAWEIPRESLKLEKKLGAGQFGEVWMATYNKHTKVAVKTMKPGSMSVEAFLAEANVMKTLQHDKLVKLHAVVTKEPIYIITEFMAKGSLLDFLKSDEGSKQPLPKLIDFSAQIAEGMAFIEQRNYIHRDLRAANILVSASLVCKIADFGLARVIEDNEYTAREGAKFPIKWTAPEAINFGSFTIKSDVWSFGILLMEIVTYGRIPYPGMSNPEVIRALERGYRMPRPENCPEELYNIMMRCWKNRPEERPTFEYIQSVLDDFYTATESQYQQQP
Mcl1 Noxa PPI – disrupts binding of human Mcl-1 to Noxa peptide; Q07820; inhibition, % at 21.7 µM; TR-FRET Mcl-1/Noxa peptide binding, 2 h; actives 1.5% (n = 220,000); AID 1022;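 active = compounds that cut the protein-peptide binding signal by more than 50% relative to plate controls in a single-dose test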;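 note: His-tagged Mcl-1 with rhodamine Noxa BH3 peptide and terbium anti-His antibody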
A number is an active result; – = inactive; · = no result given; ! = not confirmed by another sample; [ ] = remark or other dose. Compounds with a hit are over-represented: about 3.5% of the library has one in this group of screens.

SMILES	Bim-Mcl-1	14-3-3 Bad inh	eIF4E 4G PPI	Mcl1 Bid PPI	Hck Nef HTS	Mcl1 Noxa PPI
Cc1ccc2c(Cl)cc(Cl)c(OCC(=O)NC(=O)NCc3ccco3)c2n1	–	–	–	–	–	–
Cc1ccc(NC(=O)CCn2c(=S)oc3ccccc32)cc1	–	–	–	–	–	–
COc1cc2ncnc(NCc3ccccc3)c2cc1OC	–	–	–	–	–	–
O=C(C1CCCCC1)N1CCN(c2ccnc3cc(Cl)ccc23)CC1	·	–	–	–	–	–
CC(NC(=O)OC(C)(C)C)C(=O)Oc1ccc2ccc(=O)oc2c1 (stereo not drawn)	–	–	–	–	74	–
CCN1C(=O)C(CC(=O)Nc2ccc(OC)cc2)N(CCCN2CCN(c3ccc(OC)cc3)CC2)C1=S (stereo not drawn)	–	–	–	–	–	–
COC(=O)c1ccc(C(=O)NCCCCO)cc1	–	–	–	–	–	–
COc1cc(C(=O)NCc2ccc(C(=O)NCC(OC)OC)cc2)cc(OC)c1OC	–	72	63	64	–	–
O=c1c2ccccc2[nH]c2ccccc12	–	–	–	–	144	–
Cc1ccc2c(c1)C(c1ccncc1)=NNC(c1ccc(C(C)C)cc1)=N2	–	–	–	–	–	–
S=c1[nH]nc(-c2ccco2)n1/N=C/c1ccc(Cl)cc1Cl	–	–	49.4	–	–	–
S=c1[nH]nc(-c2ccccn2)n1/N=C/c1ccc(-c2ccccc2Cl)o1	–	–	–	–	75.7	–
On1nnc2ccc3ccccc3c21	–	–	–	–	–	–
Cc1ccnc(NC(c2ccsc2)c2ccc3ccc(C)nc3c2O)c1 (stereo not drawn)	–	–	–	–	–	–
CC(OC(=O)c1cccc(N2C(=O)c3ccccc3C2=O)c1)C(=O)Nc1ccc(N(C)C)cc1 (stereo not drawn)	–	–	–	–	–	76
Cc1ccc(NC(=O)CC2C(=O)NCCN2C(=S)Nc2ccccc2)c(C)c1 (stereo not drawn)	–	75	–	–	–	–
C/C(=N\NC(=O)c1cccc([N+](=O)[O-])c1)c1ccco1	·	–	–	–	–	–
COc1ccc(CNC(=O)c2cc3c(=O)n4ccccc4nc3n(Cc3cccnc3)c2=N)cc1	–	–	–	–	–	58.6
COc1cccc(-c2cc(=O)c3cc(NC(=O)c4ccc(N(C)C)cc4)ccc3[nH]2)c1	–	–	–	–	–	58
NC(=O)c1ccc(-n2c(CCC(=O)O)ccc2-c2cccs2)cc1	–	–	–	–	–	–
Cc1ccc2nc3nc(NCC4CCCO4)c(C(=O)NC4CCCC4)cc3c(=O)n2c1 (stereo not drawn)	–	–	–	–	163.8	–
CCOC(=O)C1CCN(C(=O)c2ccc(CNS(=O)(=O)c3ccc(OC)cc3)cc2)CC1	–	–	–	–	–	–
Cc1ccsc1/C=N/n1c(-c2cccnc2)n[nH]c1=S	–	–	34.6	–	–	–
C=CCOc1ccc(C=Nc2ccc(C)c(Cl)c2)c(O)c1	–	–	–	–	–	–
Cc1cccc(N2CCN(C(=O)Cc3ccc(Br)cc3)CC2)c1C	–	–	–	60.6	–	–
SMILES	Bim-Mcl-1	14-3-3 Bad inh	eIF4E 4G PPI	Mcl1 Bid PPI	Hck Nef HTS	Mcl1 Noxa PPI
Cc1ccc(Oc2ncccc2C(=O)NC2CCSC2=O)cc1 (stereo not drawn)	–	–	–	–	–	–
COC(C[C@@H](O)C[C@H](O)[C@@H](C)OCc1ccccc1)OC	·	–	–	–	–	–
CN(C)c1ccc(NC(=O)c2cccc(N3C(=O)C4C5C=CC(C5)C4C3=O)c2)cc1 (stereo not drawn)	–	–	–	–	–	80
C/C(=N\NC(=O)c1sccc1-n1cccc1)c1cccs1	–	–	–	–	–	–
CCOc1cccc(NC(=O)C2CC(=O)N(c3ccc(F)cc3)C2)c1 (stereo not drawn)	–	–	–	–	–	–
O=C(COC(=O)CCN1C(=O)/C(=C\C=C\c2ccccc2)SC1=S)Nc1cc(F)ccc1F	–	–	–	–	126	–
CCCCC1(C)OC(=O)C(=Cc2ccc(-c3ccc(Cl)c(C(=O)O)c3)o2)C(=O)O1 (stereo not drawn)	·	–	–	–	–	–
C/C(NCc1cccnc1)=C(\C#N)C(=O)NCc1ccccc1	–	71.3	–	–	–	–
CCC(=O)Oc1ccc2c(=O)c(-c3ccc4ccccc4n3)c(CC)oc2c1C	–	–	–	–	–	82
CCN(CC)c1ccc(NC(=O)/C=C\c2ccccc2Cl)cc1	–	–	–	–	–	91
CC(OC(=O)c1ccc2c(=O)n3c(nc2c1)CCCCC3)C(=O)Nc1ccc(F)cc1Cl (stereo not drawn)	–	–	–	63.9	–	–
CCOc1ccccc1Nc1nnc(C)c(=O)[nH]1	–	–	–	–	–	–
N=C1/C(=C\c2ccc(-c3cccc(Cl)c3)o2)C(=O)N=C2SC=C(c3ccccc3)N12	–	–	–	–	–	51
Nc1nc(SCC(=O)NCCc2ccccc2)[nH]c(=O)c1-c1ccccc1	–	–	–	–	–	–
O=C(COC(=O)c1cccc(Cl)c1)NCCN1C(=O)CSC1=O	–	–	–	–	–	–
Nc1c(C(=O)O)ccc2c1C(=O)c1ccccc1C2=O	–	–	–	–	–	–
CCN(CC)CCCNC(=O)CC1Sc2ccccc2NC1=O (stereo not drawn)	–	–	32	–	–	–
CCOc1cc(/C=N/Nc2nc(-c3cccs3)c(NC(C)=O)s2)ccc1O	·	–	–	–	–	101
Oc1ccc(/C=N/NC(=S)Nc2cccnc2)c(O)c1	–	–	–	–	–	–
S=c1[nH]c(-c2ccccc2)cn1/N=C/c1ccncc1	·	–	–	–	–	–
CCN(CC(=O)Nc1cc(Cl)ccc1OC)CC(=O)NC1CCS(=O)(=O)C1 (stereo not drawn)	·	74	–	–	–	–
CCOC(=O)Cc1csc(NC(=O)CSc2nc3sc(C(=O)O)c(C)c3c(=O)[nH]2)n1	–	·	·	–	–	–
Cc1c(OCC(F)(F)F)ccnc1CS(=O)c1nc2ccccc2[nH]1 (stereo not drawn)	–	–	–	–	–	70!
NC(N)=NS(=O)(=O)c1ccc(NC(=S)NC(=O)c2sc3ccccc3c2Cl)cc1	–	75.7	–	81.9	–	–
O=C(Nc1ccc2[nH]c(=S)sc2c1)Nc1ccccc1F	·	–	–	–	–	55
SMILES	Bim-Mcl-1	14-3-3 Bad inh	eIF4E 4G PPI	Mcl1 Bid PPI	Hck Nef HTS	Mcl1 Noxa PPI
Cc1cnc(NC(=O)c2ccc(-c3nc4ccccc4s3)o2)s1	–	–	59.1[fluorescence artefact?]	–	–	–
COc1ccccc1C(=O)Nc1ncc2c(n1)CC(c1ccco1)CC2=O (stereo not drawn)	–	–	–	–	–	53.5
COC(=O)c1c(C)nn(-c2ccc(F)c(Cl)c2)c1-c1cc(C)on1	·	–	–	–	–	–
OCC1CCCN(c2nc(CN3CCCCC3)nc3scc(-c4ccccc4)c23)C1 (stereo not drawn)	–	–	–	97	–	–
CC(C)C(=O)OC1CCS(=O)(=O)c2sccc21 (stereo not drawn)	–	–	–	–	–	–
COc1ccc(NCc2ccc([N+](=O)[O-])s2)c(OC)c1	–	–	–	–	–	53
